Screening results deposited in PubChem by several laboratories.
rCAG RNA binder = r(CAG) repeat RNA binding | TO-PRO-1 dye displacement fluorescence | inhibition, % at 3 µM | 370,000 tested, 1.3% active;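 active means inhibition above the plate cutoff, the mean of all test compounds on that plate plus 3 SD, cut at about 35% in these data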;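 further: 0% = DMSO alone and 100% = 100 µM mitoxantrone as full dye displacement; higher means more dye released from RNA so lower well fluorescence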
DAGLB inh = blocks human DAGLB lipase activity. Q8NCG7. 340,000 tested, 0.059% active. HEK293T DAGLB membrane lysate, EnzChek fluorogenic substrate. inhibition, % at 5.17 µM; in the data active means inhibition above about 34%;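 further: 0% = enzyme with vehicle and 100% = wells lacking enzyme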
Target sequence (Q8NCG7 whole entry, looked up): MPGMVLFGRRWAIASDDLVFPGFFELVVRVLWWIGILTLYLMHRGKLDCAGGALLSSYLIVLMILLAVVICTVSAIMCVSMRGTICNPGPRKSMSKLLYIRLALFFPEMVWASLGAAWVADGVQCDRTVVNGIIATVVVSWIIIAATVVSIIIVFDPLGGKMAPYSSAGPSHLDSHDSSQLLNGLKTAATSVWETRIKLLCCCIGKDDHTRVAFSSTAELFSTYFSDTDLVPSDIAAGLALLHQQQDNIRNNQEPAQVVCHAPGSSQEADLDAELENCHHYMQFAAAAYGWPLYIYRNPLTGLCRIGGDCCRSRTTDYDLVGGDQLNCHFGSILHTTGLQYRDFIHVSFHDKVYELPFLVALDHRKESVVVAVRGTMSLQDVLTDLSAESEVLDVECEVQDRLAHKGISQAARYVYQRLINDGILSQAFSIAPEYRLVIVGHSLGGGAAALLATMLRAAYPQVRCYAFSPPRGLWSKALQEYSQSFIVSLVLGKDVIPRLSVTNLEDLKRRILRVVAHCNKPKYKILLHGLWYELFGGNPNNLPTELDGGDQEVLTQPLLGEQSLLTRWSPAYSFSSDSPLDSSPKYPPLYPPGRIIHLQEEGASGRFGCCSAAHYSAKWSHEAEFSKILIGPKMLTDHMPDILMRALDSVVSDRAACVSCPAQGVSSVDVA
MsrA inhibitor = bovine MsrA inhibition | purified bovine MsrA, absorbance read-out | inhibition, % at 15.5 µM | 360,000 tested, 0.75% active; in the data active means inhibition above about 4.5%;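 further: 0% = vehicle wells with enzyme and 100% = reference inhibitor wells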
bovine MsrA act = activators of bovine methionine sulfoxide reductase A; purified bovine MsrA, absorbance read-out; activation, % at 10.6 µM; 360,000 tested, 0.3% active; AID 602163; in the data active means activation above about 7.5%;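 further: 0% = vehicle and 100% = reference activator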
Pemphigus Ab inh = inhibitors of pemphigus antibody binding to human desmoglein-3. P32926. DSG3-coupled beads, scFv-anti-DSG3-GFP binding, flow cytometry; hits give low values. binding (percent of control), % at 10 µM. 310,000 tested, 0.48% active;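 active means binding more than 3 SD below its plate's average and above zero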;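 further: hits lower antibody fragment binding to DSG3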
NadD block = blocks S. aureus nicotinate mononucleotide adenylyltransferase; purified NadD enzyme, colorimetric absorbance read-out; inhibition, % at 20 µM; 360,000 tested, 0.78% active; AID 602399; in the data active means inhibition above about 26%
MsrA act confirm = confirmation of bovine methionine sulfoxide reductase A activators. 1,000 tested, 12% active. AID 602270. shares compounds with bovine MsrA act. purified bovine MsrA, absorbance read-out. activation, % at 10.6 µM; in the data active means activation above about 4%;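 further: enzyme coupled to thioredoxin and thioredoxin reductase with NADPH; 0% = vehicle wells and 100% = reference activator wells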
Active calls of the source: *; / = not tested or not shown. An excerpt weighted towards active compounds, which were near 3.2% of everything screened.

SMILES	rCAG RNA binder	DAGLB inh	MsrA inhibitor	bovine MsrA act	Pemphigus Ab inh	NadD block	MsrA act confirm
c1ccc(Sc2nc(N3CCCCC3)nc(N3CCCCC3)n2)nc1	-5.1	-14.2	-0.9	9.3*	114.6	2.8	1.2
COc1ccc(C)cc1NC(=O)Cc1csc(NC(=O)Nc2ccccc2OC)n1	8.5	-0.7	0.3	-3.7	102.5	3.2	/
N#C/C(=C\c1cccn1S(=O)(=O)c1cccc([N+](=O)[O-])c1)S(=O)(=O)c1ccc(F)cc1	7.9	/	0.5	0.0	/	-0.9	/
CN(C)CC(=O)N[C@@H]1CC[C@@H](CCNS(=O)(=O)c2ccccc2)O[C@@H]1CO	1.0	/	0.9	/	/	/	/
COCCn1c2nc(=O)n(-c3ccccc3)c(=O)c-2nc2ccccc21	-71.7	-69.1	1.1	26.5*	101.7	-6.2	8.7*
Cc1cccc(NC(=O)NC(=O)c2ccccc2)n1	-3.3	-1.6	0.1	8.1*	91.4	-1.2	0.8
O=C(c1ccccc1F)N1CCN(c2ccc([N+](=O)[O-])c3ncccc23)CC1	-2.2	6.2	0.3	-3.4	104.6	-0.4	/
Cc1nn(C)cc1NC(=O)C[C@H]1CC[C@H]2[C@@H](COc3ccc(NC(=O)Nc4ccccc4)cc3C(=O)N2C)O1	3.1	/	/	/	/	/	/
O=C1S/C(=C/c2ccccc2)C(=O)N1CC(O)Cn1c2ccccc2c2ccccc21 (stereo not drawn)	7.9	-6.4	4.0	-2.0	109.3	16.2	/
CC(C)c1ccc(Nc2n[nH]c(=S)s2)cc1	4.6	/	0.8	8.6*	/	24.5	0.1
CN(C)c1nc(OCCNC(=O)Nc2ccccc2)nc(N2CCCCC2)n1	-4.0	-5.9	0.7	-2.9	101.1	-10.7	/
CN(Cc1ccccc1)C(=O)c1csc([C@@H]2O[C@H](CO)[C@H](O)[C@H](O)[C@H]2O)n1	-0.4	/	-0.4	13.5*	/	0.5	-0.9
O=C(CNc1ccc2ccccc2c1)N/N=C/c1ccc([N+](=O)[O-])o1	23.1	3.5	2.2	8.3*	96.0	13.8	-0.8
CCOc1ccc2oc(C(=O)NNC(=O)c3ccccc3O)c(C)c2c1	29.8	9.5	0.7	-3.7	107.1	2.6	/
CC(=O)OC12CCCN(C1)/C(=C/c1ccc(Cl)cc1)C2 (stereo not drawn)	1.4	/	/	/	/	/	/
COCOc1cccc(CN2CCC2(C)C(=O)Nc2cc(OC)ccc2OC)c1 (stereo not drawn)	1.8	/	-1.6	-0.5	/	-2.0	/
COc1cccc(CC(=O)OCC(=O)c2cc(OC)c(OC)c(OC)c2)c1	3.3	-0.3	-0.8	8.7*	91.5	-5.6	-2.4
CS(=O)(=O)c1ccc2nc(NC(=O)c3cc([N+](=O)[O-])cc([N+](=O)[O-])c3)sc2c1	9.5	2.0	-0.8	11.4*	97.3	1.9	-0.4
Cc1cc(C)cc(N2CN=c3s/c(=C\c4ccco4)c(=O)n3C2)c1	2.7	-4.2	2.9	-8.0	97.2	10.3	/
O=C(CCNS(=O)(=O)c1cccc2nonc12)Nc1ccc(Cl)cc1	3.2	-2.8	0.1	12.7*	/	-7.0	0.6
N#Cc1ccccc1NC(=O)CN1C(=O)NC(Cc2c[nH]c3ccccc23)C1=O (stereo not drawn)	5.4	-2.0	-1.2	8.0*	105.1	3.1	5.4*
CCOC(=O)c1cc(C)nc(SC)c1C#N	1.1	2.4	0.1	-1.9	/	-1.4	/
O=c1[nH]c(CN2CCN(CCO)CC2)nc2ccccc12	1.0	-2.0	1.3	8.9*	106.3	1.9	0.0
COc1cccc2sc(Nc3nnc(-c4cccs4)o3)nc12	30.7	0.1	1.1	-9.8	98.9	4.3	/
CCC(=O)N1CCN(c2ccc(NC(=S)NC(=O)c3cc4ccccc4o3)cc2)CC1	2.1	1.6	0.2	-4.6	93.9	1.8	/
SMILES	rCAG RNA binder	DAGLB inh	MsrA inhibitor	bovine MsrA act	Pemphigus Ab inh	NadD block	MsrA act confirm
O=c1sc(N2CCN(c3ccc(F)cc3)CC2)nc2ccsc12	1.1	-2.7	0.8	7.8*	78.6*	-0.9	-1.6
CCOC(=O)c1c2c(n(-c3ccc(OC)cc3)c1C)C(=O)C(=O)c1ccccc1-2	/	15.9	/	7.7*	/	1.6	6.2*
CN(C)c1nc(OCCNC(=O)Nc2ccccc2)nc(N2CCOCC2)n1	-9.1	-3.0	-0.2	15.6*	104.1	-4.3	-0.9
O=C(CSc1nc(C2CC2)nc2sc3c(c12)CCCC3)NCc1ccco1	2.5	-2.3	1.4	-6.1	105.0	-4.2	/
O=C(c1cccc([N+](=O)[O-])c1)c1cc2ccccc2o1	3.9	-5.2	0.7	8.8*	98.3	-5.9	0.2
CCN(CCCNC(=O)CCn1c(=S)[nH]c2cc3c(cc2c1=O)OCO3)c1cccc(C)c1	8.6	9.4	0.3	8.1*	96.4	3.2	-1.7
CC(C)C[C@@H]1COc2cccc(F)c2S(=O)(=O)N1C	-1.3	/	/	/	/	/	/
Fc1ccc(-c2nnc(SCc3ncc(-c4ccccc4)o3)n2CC2CCCO2)cc1 (stereo not drawn)	-2.8	-0.2	0.3	11.3*	102.5	1.9	2.3
COc1ccc([C@H]2OC(=O)C[C@@H]2C(=O)N2CCN(c3ccccc3Cl)CC2)cc1OC	1.7	/	/	/	/	/	/
O=C(c1ccc2c(=O)n(C3CCCC3)c(=S)[nH]c2c1)N1CCN(C2CCCCC2)CC1	2.8	0.7	-0.2	-2.6	101.6	6.0	/
O=C(NCc1ccccc1)c1ccc2c(=O)n(CC3CCCO3)c(=S)[nH]c2c1 (stereo not drawn)	-1.8	5.0	0.9	12.8*	100.2	1.2	3.1
FC(F)(F)c1cc(Oc2ccccc2)nc(-c2ccccn2)n1	-5.5	-2.0	-0.5	9.7*	100.7	0.7	-3.0
CCc1nnc(N/N=C/c2ccc(-c3ccc([N+](=O)[O-])cc3)o2)n1N	4.2	7.7	1.1	8.4*	97.0	2.3	-0.5
O=S(=O)(NC1=NCCCCC1)c1ccc2ccccc2c1	-1.1	0.2	-1.2	9.0*	99.0	-1.3	-0.5
C/C=C/C=N\NC(=O)c1ccncc1	2.6	2.4	-0.6	14.7*	121.9	1.0	1.4
Cc1cccc(N=C2NC(=O)c3cc([N+](=O)[O-])ccc32)c1	1.8	-1.3	-0.9	7.8*	102.3	-1.0	3.5
C(=Nc1ccc(N2CCOCC2)cc1)c1c[nH]c2ccccc12	-3.7	2.1	0.2	11.6*	102.1	-7.3	0.0
Nc1cccc(C(=O)O)c1	1.5	2.3	-1.5	0.2	105.6	3.6	/
C/C=C(\C)C(=O)Nc1cccc(C2=NOC3(C2)C[C@@H](C(N)=O)N(C(=O)c2cc([N+](=O)[O-])cc([N+](=O)[O-])c2C)C3)c1 (stereo partly drawn)	12.4	3.7	2.3	-0.7	105.0	12.6	/
O=C1C(=O)c2c(ccc3ccccc23)-c2ccccc21	3.7	3.1	-0.4	11.6*	82.4	6.0	8.2*
CCNC(=O)C1(C)CCN(Cc2ccc(-c3ccccc3)cc2)C1 (stereo not drawn)	-2.8	/	1.9	-1.1	/	-0.8	/
